Test results taken from ChEMBL document CHEMBL1961873, “Compounds: GSK PKIS; Assays: Nanosyn kinase panel” (2012).

Columns and labels:
[1] = target: Sphingosine kinase 1 (Homo sapiens) (UniProt Q9NYA1); details: at 1 µM;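 also: mean SPHK1 inhibition value reported from the GSK PKIS kinase panel screen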
[2] = target: T1, Sphingosine kinase 2 (Homo sapiens) (UniProt Q9NRA0); details: at 0.1 µM
T1 sequence (whole entry): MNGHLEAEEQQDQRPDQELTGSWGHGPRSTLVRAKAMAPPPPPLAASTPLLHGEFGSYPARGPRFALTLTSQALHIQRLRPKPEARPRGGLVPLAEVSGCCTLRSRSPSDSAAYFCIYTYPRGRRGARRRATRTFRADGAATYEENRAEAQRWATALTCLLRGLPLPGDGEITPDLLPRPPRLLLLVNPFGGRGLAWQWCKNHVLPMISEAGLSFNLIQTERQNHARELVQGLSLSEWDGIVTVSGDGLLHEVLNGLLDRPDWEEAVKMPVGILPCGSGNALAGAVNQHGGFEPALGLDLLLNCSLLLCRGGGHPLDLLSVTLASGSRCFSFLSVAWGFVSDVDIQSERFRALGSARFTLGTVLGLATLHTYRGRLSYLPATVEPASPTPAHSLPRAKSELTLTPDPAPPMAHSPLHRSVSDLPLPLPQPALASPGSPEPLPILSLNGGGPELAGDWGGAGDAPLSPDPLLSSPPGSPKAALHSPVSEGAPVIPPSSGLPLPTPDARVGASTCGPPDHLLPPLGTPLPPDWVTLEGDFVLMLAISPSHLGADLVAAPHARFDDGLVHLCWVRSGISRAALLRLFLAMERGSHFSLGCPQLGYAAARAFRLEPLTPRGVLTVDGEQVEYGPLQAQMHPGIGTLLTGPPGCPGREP

[3] = target: T1, Sphingosine kinase 2 (Homo sapiens); details: at 1 µM
[4] = target: Casein kinase II subunit alpha (Homo sapiens) (UniProt P68400); details: at 0.1 µM
Sequence of Casein kinase II subunit alpha (Homo sapiens) (P68400 whole entry, looked up): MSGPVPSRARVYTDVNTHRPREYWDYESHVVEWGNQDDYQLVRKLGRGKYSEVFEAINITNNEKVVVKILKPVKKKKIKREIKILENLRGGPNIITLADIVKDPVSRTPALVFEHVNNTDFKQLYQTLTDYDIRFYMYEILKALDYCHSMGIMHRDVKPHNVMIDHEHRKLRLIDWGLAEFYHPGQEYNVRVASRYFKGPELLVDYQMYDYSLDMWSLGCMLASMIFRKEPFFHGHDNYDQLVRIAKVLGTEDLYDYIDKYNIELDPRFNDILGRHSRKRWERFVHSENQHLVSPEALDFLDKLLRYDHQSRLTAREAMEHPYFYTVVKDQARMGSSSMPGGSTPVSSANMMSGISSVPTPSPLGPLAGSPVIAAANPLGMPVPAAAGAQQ

[5] = target: Casein kinase II subunit alpha (Homo sapiens) (UniProt P68400); details: at 1 µM
[6] = target: T2, Inhibitor of nuclear factor kappa-B kinase subunit alpha (Homo sapiens) (UniProt O15111); details: at 0.1 µM
T2 sequence (whole entry): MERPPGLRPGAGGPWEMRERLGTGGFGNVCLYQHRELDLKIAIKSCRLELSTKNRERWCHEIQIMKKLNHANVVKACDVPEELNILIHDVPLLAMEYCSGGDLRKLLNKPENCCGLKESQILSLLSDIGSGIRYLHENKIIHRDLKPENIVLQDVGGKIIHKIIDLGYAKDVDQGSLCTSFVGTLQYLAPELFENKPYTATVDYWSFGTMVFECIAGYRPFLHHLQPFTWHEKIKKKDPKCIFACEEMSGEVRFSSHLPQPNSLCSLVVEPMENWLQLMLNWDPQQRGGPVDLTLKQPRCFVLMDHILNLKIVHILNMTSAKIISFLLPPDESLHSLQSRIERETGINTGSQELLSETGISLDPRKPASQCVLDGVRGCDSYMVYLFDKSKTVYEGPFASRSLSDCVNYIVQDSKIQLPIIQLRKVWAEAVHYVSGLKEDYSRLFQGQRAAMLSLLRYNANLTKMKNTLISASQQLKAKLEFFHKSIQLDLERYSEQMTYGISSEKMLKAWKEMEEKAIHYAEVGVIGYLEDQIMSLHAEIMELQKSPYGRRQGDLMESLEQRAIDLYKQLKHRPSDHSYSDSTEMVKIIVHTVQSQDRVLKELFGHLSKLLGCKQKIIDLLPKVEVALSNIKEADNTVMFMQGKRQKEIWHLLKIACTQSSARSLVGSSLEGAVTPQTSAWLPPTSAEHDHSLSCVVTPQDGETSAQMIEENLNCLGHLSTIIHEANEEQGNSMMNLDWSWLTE

[7] = target: T2, Inhibitor of nuclear factor kappa-B kinase subunit alpha (Homo sapiens); details: at 1 µM
[8] = target: T3, Inhibitor of nuclear factor kappa-B kinase subunit beta (Homo sapiens) (UniProt O14920); details: at 0.1 µM
T3 sequence (whole entry): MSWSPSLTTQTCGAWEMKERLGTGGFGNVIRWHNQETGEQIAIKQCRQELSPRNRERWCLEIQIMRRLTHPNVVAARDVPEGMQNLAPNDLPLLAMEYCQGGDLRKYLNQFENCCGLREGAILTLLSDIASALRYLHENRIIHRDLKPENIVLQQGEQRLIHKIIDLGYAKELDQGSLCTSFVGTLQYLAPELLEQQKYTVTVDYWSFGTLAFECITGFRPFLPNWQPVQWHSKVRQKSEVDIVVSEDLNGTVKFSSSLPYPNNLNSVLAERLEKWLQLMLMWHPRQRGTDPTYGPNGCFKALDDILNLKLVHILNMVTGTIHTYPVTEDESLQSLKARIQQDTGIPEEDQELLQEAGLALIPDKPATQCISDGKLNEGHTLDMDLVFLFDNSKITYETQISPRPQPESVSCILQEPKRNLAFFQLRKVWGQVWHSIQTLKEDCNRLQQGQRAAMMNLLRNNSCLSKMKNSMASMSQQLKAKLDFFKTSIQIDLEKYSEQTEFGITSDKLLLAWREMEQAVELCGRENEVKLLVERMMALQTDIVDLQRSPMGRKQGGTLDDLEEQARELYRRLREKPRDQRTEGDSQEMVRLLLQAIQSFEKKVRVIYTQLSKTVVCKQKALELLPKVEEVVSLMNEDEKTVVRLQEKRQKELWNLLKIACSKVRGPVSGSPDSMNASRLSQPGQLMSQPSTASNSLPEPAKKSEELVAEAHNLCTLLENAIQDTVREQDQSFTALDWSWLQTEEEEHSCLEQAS

[9] = target: T3, Inhibitor of nuclear factor kappa-B kinase subunit beta (Homo sapiens); details: at 1 µM
[10] = target: T4, Inhibitor of nuclear factor kappa-B kinase subunit epsilon (Homo sapiens) (UniProt Q14164); details: at 0.1 µM
T4 sequence (whole entry): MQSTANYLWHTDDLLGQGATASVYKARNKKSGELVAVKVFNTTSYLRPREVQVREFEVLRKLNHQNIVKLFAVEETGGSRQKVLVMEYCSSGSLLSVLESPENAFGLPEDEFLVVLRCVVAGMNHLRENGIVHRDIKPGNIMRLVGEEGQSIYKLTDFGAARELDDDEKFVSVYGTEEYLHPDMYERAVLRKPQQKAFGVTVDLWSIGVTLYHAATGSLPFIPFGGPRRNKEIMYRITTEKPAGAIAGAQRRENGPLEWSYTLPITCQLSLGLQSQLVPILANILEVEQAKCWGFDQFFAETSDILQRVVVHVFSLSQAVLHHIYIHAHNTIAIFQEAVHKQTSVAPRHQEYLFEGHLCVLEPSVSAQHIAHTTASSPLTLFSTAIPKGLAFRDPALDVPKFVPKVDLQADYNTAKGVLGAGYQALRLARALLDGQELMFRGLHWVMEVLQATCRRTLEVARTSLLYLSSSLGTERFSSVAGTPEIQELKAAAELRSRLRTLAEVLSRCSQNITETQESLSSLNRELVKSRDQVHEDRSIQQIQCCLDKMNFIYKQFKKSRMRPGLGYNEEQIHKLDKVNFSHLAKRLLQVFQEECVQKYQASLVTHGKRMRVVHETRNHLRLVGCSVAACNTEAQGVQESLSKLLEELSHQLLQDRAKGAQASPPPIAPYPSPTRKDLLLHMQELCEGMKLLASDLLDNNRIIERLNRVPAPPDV

[11] = target: T4, Inhibitor of nuclear factor kappa-B kinase subunit epsilon (Homo sapiens); details: at 1 µM
[12] = target: T5, Serine/threonine-protein kinase Nek1 (Homo sapiens) (UniProt Q96PY6); details: at 0.1 µM
T5 sequence (whole entry): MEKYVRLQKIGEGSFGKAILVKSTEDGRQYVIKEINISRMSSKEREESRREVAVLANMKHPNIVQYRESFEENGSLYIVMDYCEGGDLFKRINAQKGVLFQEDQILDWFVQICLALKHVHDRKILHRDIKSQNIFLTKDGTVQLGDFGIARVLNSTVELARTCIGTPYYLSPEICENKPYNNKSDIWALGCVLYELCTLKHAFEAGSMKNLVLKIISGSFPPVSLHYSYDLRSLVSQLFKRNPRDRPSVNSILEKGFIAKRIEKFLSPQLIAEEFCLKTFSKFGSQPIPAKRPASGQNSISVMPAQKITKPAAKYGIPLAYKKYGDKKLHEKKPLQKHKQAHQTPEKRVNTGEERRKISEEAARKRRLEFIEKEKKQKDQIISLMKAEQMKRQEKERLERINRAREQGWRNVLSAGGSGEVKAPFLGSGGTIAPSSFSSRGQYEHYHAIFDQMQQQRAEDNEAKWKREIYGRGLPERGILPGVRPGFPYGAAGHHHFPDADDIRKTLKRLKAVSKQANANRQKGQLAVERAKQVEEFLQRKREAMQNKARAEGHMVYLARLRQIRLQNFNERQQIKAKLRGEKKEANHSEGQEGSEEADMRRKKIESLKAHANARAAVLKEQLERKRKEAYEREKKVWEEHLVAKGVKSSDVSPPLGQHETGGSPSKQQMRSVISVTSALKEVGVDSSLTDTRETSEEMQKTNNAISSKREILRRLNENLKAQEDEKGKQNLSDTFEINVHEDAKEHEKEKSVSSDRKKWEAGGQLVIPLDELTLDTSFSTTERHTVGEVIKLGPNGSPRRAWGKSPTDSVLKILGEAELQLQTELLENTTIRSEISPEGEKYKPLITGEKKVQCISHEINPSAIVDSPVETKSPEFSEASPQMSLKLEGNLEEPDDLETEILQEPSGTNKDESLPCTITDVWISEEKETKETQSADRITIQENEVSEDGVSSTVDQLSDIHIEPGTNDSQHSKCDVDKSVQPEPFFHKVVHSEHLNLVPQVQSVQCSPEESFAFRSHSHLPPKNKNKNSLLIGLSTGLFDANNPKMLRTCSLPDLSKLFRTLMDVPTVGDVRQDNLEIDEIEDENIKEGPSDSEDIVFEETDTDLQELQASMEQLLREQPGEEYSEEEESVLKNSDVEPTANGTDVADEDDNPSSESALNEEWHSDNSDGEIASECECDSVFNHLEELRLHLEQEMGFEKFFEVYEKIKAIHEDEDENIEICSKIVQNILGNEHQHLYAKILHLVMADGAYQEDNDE

[13] = target: T5, Serine/threonine-protein kinase Nek1 (Homo sapiens); details: at 1 µM
[14] = target: T6, Serine/threonine-protein kinase Nek2 (Homo sapiens) (UniProt P51955); details: at 0.1 µM
T6 sequence (whole entry): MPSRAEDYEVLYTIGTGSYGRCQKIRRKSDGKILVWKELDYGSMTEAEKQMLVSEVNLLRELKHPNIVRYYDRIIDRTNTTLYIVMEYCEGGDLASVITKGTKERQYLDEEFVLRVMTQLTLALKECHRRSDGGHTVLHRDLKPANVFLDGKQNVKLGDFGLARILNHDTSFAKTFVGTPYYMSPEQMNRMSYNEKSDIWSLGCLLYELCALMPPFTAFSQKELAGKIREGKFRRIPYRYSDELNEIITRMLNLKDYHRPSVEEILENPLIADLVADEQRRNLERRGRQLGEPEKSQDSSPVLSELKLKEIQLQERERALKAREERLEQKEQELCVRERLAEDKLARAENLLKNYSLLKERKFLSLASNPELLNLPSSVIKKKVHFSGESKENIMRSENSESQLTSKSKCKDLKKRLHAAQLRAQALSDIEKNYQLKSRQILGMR

[15] = target: T6, Serine/threonine-protein kinase Nek2 (Homo sapiens); details: at 1 µM
[16] = target: Serine/threonine-protein kinase Nek6 (Homo sapiens) (UniProt Q9HC98); details: at 0.1 µM
Sequence of Serine/threonine-protein kinase Nek6 (Homo sapiens) (Q9HC98 whole entry): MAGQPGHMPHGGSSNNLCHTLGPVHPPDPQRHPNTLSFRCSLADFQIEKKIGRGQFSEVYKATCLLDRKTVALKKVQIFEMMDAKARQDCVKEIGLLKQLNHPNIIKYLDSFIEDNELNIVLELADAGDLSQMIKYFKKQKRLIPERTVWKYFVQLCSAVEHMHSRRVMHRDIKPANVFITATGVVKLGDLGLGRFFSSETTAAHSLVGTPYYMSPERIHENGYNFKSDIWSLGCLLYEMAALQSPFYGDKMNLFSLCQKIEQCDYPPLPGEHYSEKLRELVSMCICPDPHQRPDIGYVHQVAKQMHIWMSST

[17] = target: Serine/threonine-protein kinase Nek6 (Homo sapiens) (UniProt Q9HC98); details: at 1 µM
[18] = target: Serine/threonine-protein kinase Nek7 (Homo sapiens) (UniProt Q8TDX7); details: at 0.1 µM
Sequence of Serine/threonine-protein kinase Nek7 (Homo sapiens) (Q8TDX7 whole entry, looked up): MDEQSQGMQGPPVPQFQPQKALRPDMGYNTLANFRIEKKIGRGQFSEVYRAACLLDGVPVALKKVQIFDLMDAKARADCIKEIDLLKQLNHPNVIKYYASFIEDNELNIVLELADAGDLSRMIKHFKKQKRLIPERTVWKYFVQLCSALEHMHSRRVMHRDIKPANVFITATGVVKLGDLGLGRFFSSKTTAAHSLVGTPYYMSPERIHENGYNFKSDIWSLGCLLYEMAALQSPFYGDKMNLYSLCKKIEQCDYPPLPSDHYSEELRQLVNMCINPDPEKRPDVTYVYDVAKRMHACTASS

[19] = target: Serine/threonine-protein kinase Nek7 (Homo sapiens) (UniProt Q8TDX7); details: at 1 µM
[20] = target: T7, Serine/threonine-protein kinase Nek9 (Homo sapiens) (UniProt Q8TD19); details: at 0.1 µM;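 also: reported value is the mean percent inhibition of NEK9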
T7 sequence (whole entry): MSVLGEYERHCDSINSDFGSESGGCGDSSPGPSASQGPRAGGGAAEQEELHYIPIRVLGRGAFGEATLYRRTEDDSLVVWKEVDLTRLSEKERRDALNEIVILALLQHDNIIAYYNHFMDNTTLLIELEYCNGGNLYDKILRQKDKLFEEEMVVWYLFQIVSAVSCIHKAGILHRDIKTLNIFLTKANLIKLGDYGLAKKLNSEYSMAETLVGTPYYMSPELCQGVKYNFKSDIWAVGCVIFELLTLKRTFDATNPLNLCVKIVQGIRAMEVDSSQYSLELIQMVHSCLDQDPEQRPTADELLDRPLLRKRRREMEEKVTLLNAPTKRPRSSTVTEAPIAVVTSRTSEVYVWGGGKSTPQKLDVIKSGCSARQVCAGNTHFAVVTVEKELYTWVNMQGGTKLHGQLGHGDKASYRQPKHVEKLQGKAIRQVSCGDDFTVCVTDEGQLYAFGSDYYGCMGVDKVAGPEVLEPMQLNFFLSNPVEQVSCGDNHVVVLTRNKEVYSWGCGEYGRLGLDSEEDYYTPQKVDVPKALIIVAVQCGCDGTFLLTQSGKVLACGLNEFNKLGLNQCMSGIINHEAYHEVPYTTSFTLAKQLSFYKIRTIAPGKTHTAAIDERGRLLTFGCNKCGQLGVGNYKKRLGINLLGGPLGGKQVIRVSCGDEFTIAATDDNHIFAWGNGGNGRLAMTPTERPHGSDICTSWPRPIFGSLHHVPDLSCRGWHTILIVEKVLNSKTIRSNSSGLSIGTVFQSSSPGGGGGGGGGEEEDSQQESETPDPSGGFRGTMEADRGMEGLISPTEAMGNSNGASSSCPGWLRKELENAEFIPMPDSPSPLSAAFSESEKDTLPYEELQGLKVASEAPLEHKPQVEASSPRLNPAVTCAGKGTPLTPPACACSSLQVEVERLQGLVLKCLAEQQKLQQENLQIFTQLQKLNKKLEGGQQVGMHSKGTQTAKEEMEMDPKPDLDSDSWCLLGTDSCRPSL

Sequence of Sphingosine kinase 1 (Homo sapiens) (Q9NYA1 whole entry): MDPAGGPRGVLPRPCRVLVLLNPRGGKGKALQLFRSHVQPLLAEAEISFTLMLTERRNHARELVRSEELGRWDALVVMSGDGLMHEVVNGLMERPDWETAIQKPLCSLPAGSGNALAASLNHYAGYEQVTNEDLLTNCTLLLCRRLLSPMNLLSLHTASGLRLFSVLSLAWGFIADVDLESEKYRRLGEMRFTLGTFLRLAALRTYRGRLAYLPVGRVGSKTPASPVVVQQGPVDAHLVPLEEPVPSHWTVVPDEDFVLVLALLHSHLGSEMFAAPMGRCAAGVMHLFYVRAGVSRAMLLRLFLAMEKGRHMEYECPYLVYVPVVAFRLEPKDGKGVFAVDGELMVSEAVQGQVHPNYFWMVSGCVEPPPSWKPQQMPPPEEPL

With COc1cc2ncn(-c3cc(O[C@H](C)c4ccccc4Cl)c(C(N)=O)s3)c2cc1OC the inhibition [1] was -3.88%, the inhibition [2] was 0.33% and the inhibition [3] was -2.47%. The inhibition [4] was 5.76%, the inhibition [5] was 19.5% and the inhibition [6] was 6.13%. For the same compound, the inhibition [7] was 9.16%, the inhibition [8] was 3.99% and the inhibition [9] was 6.57%. The inhibition [10] was 8.51%, the inhibition [11] was 6.91% and the inhibition [12] was 29.8%. The inhibition [13] was 67.8%, the inhibition [14] was 12.1% and the inhibition [15] was 48.8%. It also gave an inhibition [16] of 2.67%, an inhibition [17] of 4.93% and an inhibition [18] of 3.58%. For the same compound, the inhibition [19] was 4.26% and the inhibition [20] was 62%.
